To fix the notation:
B1: ENSMUSG00000029636.77|Wasf3 (ssRNA)
RNA: GGGAGUUCUACAGUCCGACGAUCGCUUCGAUAUCCGCAUGCUAAAGAUCACUGGCUGUGUGUCUCAGUGAUGUCUUCCAACCAGUGGGUGAUACGUUUUCCUGUUUCUUCCCUUUGCAAAUUGAAUUCCAGGUAGAUAUGGUUGUAGAGGGGAAAGUUUAACAAAUCAGAAUGAAAUGUUUGUCUGUUUGCACACUGGGCCUGGUGGCCUCCAAGGAAAUGUGUACGAUCGUUUGCUUUCUCUAUCUUGGCGCUUGCAACCGAGAGCGGCCAUUUUUAUGAGGGGAGCCCUGUGGGUACUCAUCUCUUGCGGUCGCACUAGUGUGGAAUUCUCGGGUGUCAAGG
B2: ENSMUSG00000090935.714|Synj2bp (ssRNA)
RNA: GGGAGUUCUACAGUCCGACGAUCGCUUCGAUAUCCGCAUGCUAAGAGCUCUGCUCUCUGAGCAUCUGCCCCAGAUACAGAGGCAGAGUAUGAAGUGGAACAUUGUUUUAUUCCUAGGUGCUCAGGACAGACUGAUCAACCUCCAGUAACAUAUGUGGUUAGUAAGUGCUUCAGCUUGUGUAGCCAUUAAUAACCAAGUCAUAGGAUUGUGAAUCUAAAAUACUCCUGGGUAAAAUUUGUAUUAGAAUGGAAAAAAAAAUGAGGGUCAGAAAGGUGAGCUAACUUCAAGUUAGAUACUCCCCUCCUCUUGCGGUCGCACUAGUGUGGAAUUCUCGGGUGUCAAGG
B3: ENSMUSG00000061578.632|Ksr2|56:60;95:99 (ssRNA)
RNA: GGGAGUUCUACAGUCCGACGAUCGCUUCGAUAUCCGCAUGCUAUAGAGGGGACGGACAGCUCCCUGACCCUGGAUGGCCAGGAAUGGUGCUAGCUAGGCACACAGCCAAGCCCUUGAGGCUACUGUGAGUUAUGAGAACACACCAACCCUCAGCCCACAGACUGCAUAUGCCCCAGGACAGCUGUGAAGGUGACCCAAUACAAAAUCGUAAACUAACUUAAAACCAUUAAGGGUUUUUGUUUUGUUGUUGUUUGCUGGCUUUUUGUUUUUUGGGUUGGUUUUCUUUUUCUUUCUUUCUUUUUUCUCUUGCGGUCGCACUAGUGUGGAAUUCUCGGGUGUCAAGG
B4: ENSMUSG00000029636.430|Wasf3 (ssRNA)
RNA: GGGAGUUCUACAGUCCGACGAUCGCUUCGAUAUCCGCAUGCUAGUGGAUACAUGGAUGAGUGGAUGGGUGGAUUGGUGGGUGAGUGGAUAGGUGAAUGGAUGAUAGGUGGUGGAUGGUUGAGUGGGUGGAUUCAUGAUGGAUGGAUGGAUGGAUGGAUGGAUGGAUGGAUGGAUGAGUGGAUGGAUAAUAGGUUGAUGGGUGGAUAGGUAGAUGAGUGAAUAGAUAGAUAUAGAUCAGUGGGAGGAUUGGAAAGUAGGUGAAUGAAUGGAUGGCAGAUAGAUGGAUCAAUUACAGAUGGAUGGCUCUUGCGGUCGCACUAGUGUGGAAUUCUCGGGUGUCAAGG
B5: ENSMUSG00000029636.428|Wasf3 (ssRNA)
RNA: GGGAGUUCUACAGUCCGACGAUCGCUUCGAUAUCCGCAUGCUAGUGGAUGGGUGGGUGGAUACAUGGAUGAGUGGAUGGGUGGAUUGGUGGGUGAGUGGAUAGGUGAAUGGAUGAUAGGUGGUGGAUGGUUGAGUGGGUGGAUUCAUGAUGGAUGGAUGGAUGGAUGGAUGGAUGGAUGGAUGGAUGAGUGGAUGGAUAAUAGGUUGAUGGGUGGAUAGGUAGAUGAGUGAAUAGAUAGAUAUAGAUCAGUGGGAGGAUUGGAAAGUAGGUGAAUGAAUGGAUGGCAGAUAGAUGGAUCAAUUCUCUUGCGGUCGCACUAGUGUGGAAUUCUCGGGUGUCAAGG
B6: ENSMUSG00000029636.427|Wasf3 (ssRNA)
RNA: GGGAGUUCUACAGUCCGACGAUCGCUUCGAUAUCCGCAUGCUAAGCUAGGUGGAUGGGUGGGUGGAUACAUGGAUGAGUGGAUGGGUGGAUUGGUGGGUGAGUGGAUAGGUGAAUGGAUGAUAGGUGGUGGAUGGUUGAGUGGGUGGAUUCAUGAUGGAUGGAUGGAUGGAUGGAUGGAUGGAUGGAUGGAUGAGUGGAUGGAUAAUAGGUUGAUGGGUGGAUAGGUAGAUGAGUGAAUAGAUAGAUAUAGAUCAGUGGGAGGAUUGGAAAGUAGGUGAAUGAAUGGAUGGCAGAUAGAUGGACUCUUGCGGUCGCACUAGUGUGGAAUUCUCGGGUGUCAAGG
B7: ENSMUSG00000042529.153|Kcnj12 (ssRNA)
RNA: GGGAGUUCUACAGUCCGACGAUCGCUUCGAUAUCCGCAUGCUAAUAGGAAACACCAGAGUGGGUGCUUCUUAGAAAAGGACACUCAGGAAAUUAGUAUGGGGUCUGGGUCCCACAUCCCCAGGAAGUGGGUCAGCCCCACGUCCCCCGCUGGACUCACAGCUUGAGUUGUGCCUUAGAGACUCUGGUUGUCUGGCUUCCGUCAUUUCUGGUUUUCUCAGACUUGUUUAAUCUUUCCCUACUGCCCUAAGUCCACUCAUGAAGCUCCCCAGGCCCUUCUGAGAUUGCAGAGGCUGCUUGCUCAUCUCUUGCGGUCGCACUAGUGUGGAAUUCUCGGGUGUCAAGG
B8: ENSMUSG00000058297.6|Spock2 (ssRNA)
RNA: GGGAGUUCUACAGUCCGACGAUCGCUUCGAUAUCCGCAUGCUAGGCAGGGGAGGAGGCCGAGGAGGAGGAGGGUGAGGCGGGUGAGGCAGAUGAUGGAGGCUACAUCUGGUAGAUAGCCCUCGACGGCCUCGGCAGGCCAGGGUGCCGACGGCCAGAAAGACAGGCCAGAAGAGACCUGGACAACAGCAGGCAACUUAGCAAAUGGAUCCGGAAGUCAGUGCGGAGGACCCUGGCUCCAGUGGGGGAGGACUGGGGAGUGUGGCUUGUGUGUAUGUGUGAUAUGAGAUGUGUGUGUAUGAUGUCUCUUGCGGUCGCACUAGUGUGGAAUUCUCGGGUGUCAAGG
B9: ENSMUSG00000058297.9|Spock2 (ssRNA)
RNA: GGGAGUUCUACAGUCCGACGAUCGCUUCGAUAUCCGCAUGCUAGGAGGAGGAGGGUGAGGCGGGUGAGGCAGAUGAUGGAGGCUACAUCUGGUAGAUAGCCCUCGACGGCCUCGGCAGGCCAGGGUGCCGACGGCCAGAAAGACAGGCCAGAAGAGACCUGGACAACAGCAGGCAACUUAGCAAAUGGAUCCGGAAGUCAGUGCGGAGGACCCUGGCUCCAGUGGGGGAGGACUGGGGAGUGUGGCUUGUGUGUAUGUGUGAUAUGAGAUGUGUGUGUAUGAUGUGAGAUGUGAGUGUGUGAUCUCUUGCGGUCGCACUAGUGUGGAAUUCUCGGGUGUCAAGG
B10: ENSMUSG00000058297.7|Spock2 (ssRNA)
RNA: GGGAGUUCUACAGUCCGACGAUCGCUUCGAUAUCCGCAUGCUAGGAGGAGGCCGAGGAGGAGGAGGGUGAGGCGGGUGAGGCAGAUGAUGGAGGCUACAUCUGGUAGAUAGCCCUCGACGGCCUCGGCAGGCCAGGGUGCCGACGGCCAGAAAGACAGGCCAGAAGAGACCUGGACAACAGCAGGCAACUUAGCAAAUGGAUCCGGAAGUCAGUGCGGAGGACCCUGGCUCCAGUGGGGGAGGACUGGGGAGUGUGGCUUGUGUGUAUGUGUGAUAUGAGAUGUGUGUGUAUGAUGUGAGAUGCUCUUGCGGUCGCACUAGUGUGGAAUUCUCGGGUGUCAAGG
B11: ENSMUSG00000058297.10|Spock2 (ssRNA)
RNA: GGGAGUUCUACAGUCCGACGAUCGCUUCGAUAUCCGCAUGCUAGGAGGGUGAGGCGGGUGAGGCAGAUGAUGGAGGCUACAUCUGGUAGAUAGCCCUCGACGGCCUCGGCAGGCCAGGGUGCCGACGGCCAGAAAGACAGGCCAGAAGAGACCUGGACAACAGCAGGCAACUUAGCAAAUGGAUCCGGAAGUCAGUGCGGAGGACCCUGGCUCCAGUGGGGGAGGACUGGGGAGUGUGGCUUGUGUGUAUGUGUGAUAUGAGAUGUGUGUGUAUGAUGUGAGAUGUGAGUGUGUGAUGUGAGACUCUUGCGGUCGCACUAGUGUGGAAUUCUCGGGUGUCAAGG
B12: ENSMUSG00000058297.8|Spock2|203:207;211:224;233:244 (ssRNA)
RNA: GGGAGUUCUACAGUCCGACGAUCGCUUCGAUAUCCGCAUGCUAGGCCGAGGAGGAGGAGGGUGAGGCGGGUGAGGCAGAUGAUGGAGGCUACAUCUGGUAGAUAGCCCUCGACGGCCUCGGCAGGCCAGGGUGCCGACGGCCAGAAAGACAGGCCAGAAGAGACCUGGACAACAGCAGGCAACUUAGCAAAUGGAUCCGGAAGUCAGUGCGGAGGACCCUGGCUCCAGUGGGGGAGGACUGGGGACACACGCUACACACAUACACACAUAUGAGAACACACACAUACAUGUGAGAUGUGAGUGCUCUUGCGGUCGCACUAGUGUGGAAUUCUCGGGUGUCAAGG
B13: ENSMUSG00000058297.4|Spock2 (ssRNA)
RNA: GGGAGUUCUACAGUCCGACGAUCGCUUCGAUAUCCGCAUGCUAGGAGACAGAAGAGGCAGGGGAGGAGGCCGAGGAGGAGGAGGGUGAGGCGGGUGAGGCAGAUGAUGGAGGCUACAUCUGGUAGAUAGCCCUCGACGGCCUCGGCAGGCCAGGGUGCCGACGGCCAGAAAGACAGGCCAGAAGAGACCUGGACAACAGCAGGCAACUUAGCAAAUGGAUCCGGAAGUCAGUGCGGAGGACCCUGGCUCCAGUGGGGGAGGACUGGGGAGUGUGGCUUGUGUGUAUGUGUGAUAUGAGAUGUGCUCUUGCGGUCGCACUAGUGUGGAAUUCUCGGGUGUCAAGG
B14: ENSMUSG00000058297.9|Spock2|197:201;205:218;227:238;252:258 (ssRNA)
RNA: GGGAGUUCUACAGUCCGACGAUCGCUUCGAUAUCCGCAUGCUAGGAGGAGGAGGGUGAGGCGGGUGAGGCAGAUGAUGGAGGCUACAUCUGGUAGAUAGCCCUCGACGGCCUCGGCAGGCCAGGGUGCCGACGGCCAGAAAGACAGGCCAGAAGAGACCUGGACAACAGCAGGCAACUUAGCAAAUGGAUCCGGAAGUCAGUGCGGAGGACCCUGGCUCCAGUGGGGGAGGACUGGGGACACACGCUACACACAUACACACAUAUGAGAACACACACAUACAUGUGAGAUGUGACACACACAUCUCUUGCGGUCGCACUAGUGUGGAAUUCUCGGGUGUCAAGG
B15: ENSMUSG00000058297.8|Spock2 (ssRNA)
RNA: GGGAGUUCUACAGUCCGACGAUCGCUUCGAUAUCCGCAUGCUAGGCCGAGGAGGAGGAGGGUGAGGCGGGUGAGGCAGAUGAUGGAGGCUACAUCUGGUAGAUAGCCCUCGACGGCCUCGGCAGGCCAGGGUGCCGACGGCCAGAAAGACAGGCCAGAAGAGACCUGGACAACAGCAGGCAACUUAGCAAAUGGAUCCGGAAGUCAGUGCGGAGGACCCUGGCUCCAGUGGGGGAGGACUGGGGAGUGUGGCUUGUGUGUAUGUGUGAUAUGAGAUGUGUGUGUAUGAUGUGAGAUGUGAGUGCUCUUGCGGUCGCACUAGUGUGGAAUUCUCGGGUGUCAAGG
B16: ENSMUSG00000058297.1|Spock2 (ssRNA)
RNA: GGGAGUUCUACAGUCCGACGAUCGCUUCGAUAUCCGCAUGCUAGGAGGAUGAGGAAGAAAAGGAGACAGAAGAGGCAGGGGAGGAGGCCGAGGAGGAGGAGGGUGAGGCGGGUGAGGCAGAUGAUGGAGGCUACAUCUGGUAGAUAGCCCUCGACGGCCUCGGCAGGCCAGGGUGCCGACGGCCAGAAAGACAGGCCAGAAGAGACCUGGACAACAGCAGGCAACUUAGCAAAUGGAUCCGGAAGUCAGUGCGGAGGACCCUGGCUCCAGUGGGGGAGGACUGGGGAGUGUGGCUUGUGUGUACUCUUGCGGUCGCACUAGUGUGGAAUUCUCGGGUGUCAAGG

The full ranking holds about 9,900 sequences; the median of “r (bound/input frequency ratio)” is about 0.7, and the highest 2% start at about 6.5. For the sample, the highest values were picked, then their nearest neighbours and some sequences at random.

The experiment deals with TDP-43 (Homo sapiens, UniProt Q13148 1-414). Briefly: RNA Bind-n-Seq with designed 260-mer pool; 25 mM Tris-HCl, 150 mM KCl, 3 mM MgCl2, BSA (printed 500 mg/mL), 20 units/mL SUPERase IN; pH not stated; 500 nM RNA pool, 1 h, 4 C; TDP-43 5, 50, 500 nM; high values mean tight binding. The note with it: protein: recombinant; tags: SBP (GST cleaved off with PreScission; pGEX-GST-SBP). The gist of the method: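 Recombinant SBP-tagged TDP-43 at 5, 50 or 500 nM was captured on streptavidin beads, then incubated 1 h at 4 °C with 500 nM of an in vitro-transcribed 260-nt 3′ UTR oligo pool in 25 mM Tris-HCl, 150 mM KCl, 3 mM MgCl2, BSA and SUPERase IN. Bound RNA was washed, eluted with biotin, reverse transcribed, PCR-amplified and sequenced. Binding is R, each oligo's mapped-read-normalized abundance in the bound sample divided by its abundance in input. Duplicates used two independent protein batches.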
TDP-43, sequence (Q13148 whole entry): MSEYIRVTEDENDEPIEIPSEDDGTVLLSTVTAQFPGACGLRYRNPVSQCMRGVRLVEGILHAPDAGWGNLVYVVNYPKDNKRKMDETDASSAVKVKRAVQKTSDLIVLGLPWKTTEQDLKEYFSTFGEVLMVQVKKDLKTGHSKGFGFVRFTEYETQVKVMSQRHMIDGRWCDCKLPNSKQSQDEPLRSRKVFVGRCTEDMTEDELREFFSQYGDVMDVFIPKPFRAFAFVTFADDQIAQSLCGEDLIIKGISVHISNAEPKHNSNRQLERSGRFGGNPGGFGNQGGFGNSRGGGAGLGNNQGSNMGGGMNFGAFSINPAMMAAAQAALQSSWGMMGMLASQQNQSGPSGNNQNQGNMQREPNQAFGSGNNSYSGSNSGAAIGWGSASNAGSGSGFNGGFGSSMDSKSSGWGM
Consider B1, for which the binding signal is 4.99 R (bound/input frequency ratio).

As to B2, the binding signal was 1.22 R (bound/input frequency ratio).

Regarding B3, the binding signal was 0.54 R (bound/input frequency ratio). Next, B4: 4.31 R (bound/input frequency ratio); B5: 8.28 R (bound/input frequency ratio).

On to B6, for which the binding signal is 4.15 R (bound/input frequency ratio). The figure for B7 is 0.587 R (bound/input frequency ratio); for B8 it is 4.92 R (bound/input frequency ratio). Next, B9: 5.99 R (bound/input frequency ratio); B10: 5.88 R (bound/input frequency ratio). Next, B11: 6.91 R (bound/input frequency ratio); B12: 2.32 R (bound/input frequency ratio); B13: 6.81 R (bound/input frequency ratio). Take B14: the binding signal was 2.81 R (bound/input frequency ratio). As for B15, the binding signal is 6.51 R (bound/input frequency ratio). The figure for B16 is 3.54 R (bound/input frequency ratio).

Values taken from PMC12864922, “TDP-43 directly inhibits mRNA accumulation in neurites through modulation of mRNA stability”.
